Anthrax LF inh2 = Bacillus anthracis LF protease inhibitors, primary screen, biochemical, multiplex microsphere, MLPCN library; Lethal factor (Bacillus anthracis), P15917; multiplex microsphere protease cleavage assay; inhibition, % at 10 µM; 0.12% of 360,000 active; further: plate controls were buffer without enzyme for full effect and enzyme alone for no effect
BoNT F protease = BoNT/F light chain protease inhibitors, primary screen, biochemical, flow cytometry, MLPCN library | 0.22% of 360,000 active | Multiplex microsphere protease cleavage assay | inhibition, % at 10 µM; in the data active means inhibition above about 35%, passing the limit was not always enough; inconclusive means no clear call, values can overlap the other calls; further: plate controls were buffer without enzyme for full effect and enzyme alone for no effect
SSB-PriA inh = inhibitors of Klebsiella pneumoniae PriA binding to SSB C-terminal tail, primary screen, biochemical, AlphaScreen | PriA–SSB C-terminal tail interaction (Klebsiella pneumoniae) | AlphaScreen SSBct-PriA binding, biotinylated peptide | 0.6% of 430,000 active | inhibition, % at 33 µM; in the data active means inhibition mostly above about 37%, no sharp cut-off; inactive means mostly below about 20%;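 further: plate controls were negative control peptide for no effect and reference peptide for full effect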
BoNT-A LC inh2 = BoNT/A light chain protease inhibitors, primary screen, biochemical, flow cytometry, MLPCN library | multiplex microsphere protease substrate cleavage | Botulinum neurotoxin type A light chain protease (Clostridium botulinum A str. ATCC 3502) | inhibition, % at 10 µM | 0.17% of 360,000 active; further: plate controls were buffer without enzyme for full effect and enzyme alone for no effect
Bead autofluor = compound fluorescence in toxin protease inhibitor counterscreen | compound autofluorescence counterscreen, microsphere flow cytometry; stronger effect = higher value | fluorescence intensity (no concentration beside the values) | 3.1% of 360,000 active | AID 624483; in the data active means fluorescence intensity above about 16000; inconclusive means no clear call, values can overlap the other calls
* hit, by the source's call; ? = inconclusive; · = not tested or not shown. Shown are actives, neighbours in structure and some others; about 3.1% of the full set was active somewhere. Unless noted, no stated cut-off is given here; in the data, active means inhibition above about 30%; inconclusive means no clear call, values can overlap the other calls; inactive means below that.

SMILES	Anthrax LF inh2	BoNT F protease	SSB-PriA inh	BoNT-A LC inh2	Bead autofluor
C[C@](O)(CNC(=O)c1ccccc1Br)c1cc2ccccc2s1	·	·	-4	·	·
Cc1ccsc1C(=O)Nc1ccccc1N1CCOCC1	-5	4	-16	4	18871*
CSc1nc(C)cc(OCCNS(=O)(=O)c2ccc(C)cc2)n1	-7	-7	-4	-6	17261*
Cc1cnc(C(=O)Nc2ccc3c(c2)CCC3)cn1	2	1	-11	2	3505
O=C(Nc1nc(-c2ccccn2)cs1)c1cccc(S(=O)(=O)N2CCOCC2)c1	1	-3	81*	2	3693
Cc1noc(-c2ccc(N3CCC(NC(=O)c4ccc5c(c4)OCO5)C3)nc2)n1 (stereo unspecified)	·	·	-4	·	·
c1ccc(-c2ccccc2OCCCN2CCOCC2)cc1	-1	-2	-5	1	2576
Cc1ccc(-n2ncc3c(=O)[nH]c(-n4nc(C)cc4NC(=O)COc4ccccc4F)nc32)cc1	·	·	-13	·	·
CCOC(=O)c1cc(CC)sc1NC(=O)COC	0	2	-9	2	18881*
S=c1[nH]nc(-c2ccccc2)n1C1C=CCCC1 (stereo unspecified)	2	-3	2	-1	16741*
O=C(c1ccccc1)c1ccc(C(=O)N2CCOCC2)cc1	-2	2	-1	1	3028
O=C(Cc1csc(NC(=O)Nc2ccc(Cl)cc2)n1)NCCc1c[nH]c2ccccc12	·	·	52*	·	·
O=C(NCCn1ccc2ccccc21)C1CCCCC1	-1	-5	-2	1	5958
O=C(CCCCCN1C(=O)c2ccccc2C1=O)Nc1ccc(S(=O)(=O)N2CCCCC2)cc1	-1	2	-5	?	21502*
O=[N+]([O-])c1cccnc1Sc1ccc(Br)cc1	-3	?	48*	?	3933
c1nc(N2CCCCCC2)c2[nH]cnc2n1	4	0	-18	0	5711
COCC(C)NC(=O)C(=O)Nc1ccc(F)c([N+](=O)[O-])c1 (stereo unspecified)	·	·	-14	·	·
O=S(=O)(NCc1ccccc1)c1ccc(Cl)cc1	1	13	-25	0	3948
Clc1cccc(Cc2ccc(Cl)nn2)c1	0	14	-15	2	4694
Cc1cc(C)cc(Oc2coc3cc(OC(=O)c4cccs4)ccc3c2=O)c1	0	-4	-15	1	3450
CCOC(=O)C1CCCN(C(=O)c2ccc(OC)cc2)CC1 (stereo unspecified)	-4	-6	·	0	3909
Cc1cccc(NC(=O)CSc2nnc(-c3ccc(S(=O)(=O)N4CCCC4)cc3)o2)c1	-1	-4	5	0	11414
COc1ccccc1CC(=O)N1CCSC(c2ccccc2)CC1 (stereo unspecified)	·	·	5	·	·
O=C(CN1C(=O)c2ccccc2C1=O)Nc1cccc(NC(=O)CN2C(=O)c3ccccc3C2=O)c1	·	·	-14	·	·
COc1ccc(N(Cc2cc3cccc(C)c3[nH]c2=O)S(C)(=O)=O)cc1	-1	-5	-6	-2	24150*
SMILES	Anthrax LF inh2	BoNT F protease	SSB-PriA inh	BoNT-A LC inh2	Bead autofluor
Clc1ccc2ccc3cccnc3c2n1	-6	-2	-8	-2	3845
COc1ccccc1N1CCN(C(=O)c2csc3nc(-c4ccc(F)cc4)cn23)CC1	·	·	20*	·	·
CS(=O)(=O)c1ccc2nc(NC(=O)c3ccc(Cl)s3)sc2c1	·	·	-11	·	·
CN1CCN(c2nc3ccc(NS(=O)(=O)c4ccc(F)cc4)cc3s2)CC1	·	·	-3	·	·
COc1ccc(-c2c(NC(C)=O)n(C)c3ccccc3c2=O)cc1	-14	17	2	?	16417*
CC(C)(C)c1ccccc1OCCCCCNCCO	-11	10	-7	12	18177*
CCn1ncc(C=NNC(=O)c2ccc3c(c2)OCO3)c1C	·	·	-3	·	·
CCCCNC(=O)CSc1nc2ccccc2c(=O)n1C1CCCC1	-3	-1	-17	2	19876*

Source: PubChem (several laboratories)
